A selection: hits, their analogues and other compounds. The true share with any hit is near 2.8%.
PI5P4K alpha inh: inhibitors of human PI5P4K alpha; P48426; PI5P4Kalpha enzyme, ADP-Glo luminescence, 60 min; hits give low values; max response, %; hit rate 1.2% among 330,000; AID 652105; active = max response of -50% or lower; inconclusive = between -30% and -50%; inactive = -30% or higher; note: value at the top dose of about 77 µM; % is set by controls: 0 for no effect and ±100 for the full control effect
Target sequence (P48426 whole entry, looked up): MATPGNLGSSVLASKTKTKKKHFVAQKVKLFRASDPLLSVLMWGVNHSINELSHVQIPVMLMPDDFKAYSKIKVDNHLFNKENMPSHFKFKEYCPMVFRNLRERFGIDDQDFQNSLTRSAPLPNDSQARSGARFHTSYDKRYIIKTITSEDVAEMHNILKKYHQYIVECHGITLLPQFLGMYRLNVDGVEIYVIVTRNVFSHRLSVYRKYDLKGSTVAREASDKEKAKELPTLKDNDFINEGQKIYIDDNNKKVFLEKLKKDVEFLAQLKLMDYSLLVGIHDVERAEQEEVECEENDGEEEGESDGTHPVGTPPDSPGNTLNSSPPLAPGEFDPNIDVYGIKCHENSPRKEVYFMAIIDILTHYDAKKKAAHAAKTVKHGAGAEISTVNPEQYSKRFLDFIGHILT
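Luminescence from ADP-Glo served as readout of PI5P4Kalpha activity in a qHTS format. Reaction: enzyme, substrate, compound, ATP at 5 microM final, 60 min at RT.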
WRN helicase inh: inhibitors of human WRN helicase; Q14191; WRN helicase unwinding, fluorescent forked duplex, kinetic; Potency, µM (titrated, usually from 114 µM), inactives show top-dose activity change, negative = inhibition, usual class: inhibitors; hit rate 0.46% among 360,000; AID 651768; note: potency is the fitted concentration of half-maximal effect; % is set by controls: 0 for no effect and ±100 for the full control effect; nearly all actives have a fitted effect of over 55% in size
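Screening of the MLSMR collection measured strand separation of a quenched forked DNA duplex (100 nM) by 20 nM WRN with 2 mM ATP, all final. Compounds were preincubated with enzyme 15 min at room temperature.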
Pol eta inh: inhibitors of human DNA polymerase eta | Potency, µM (doses to about 114 µM), for the others: at the top dose activity change, negative = inhibition, actives largely listed as inhibitors | Q9Y253 | recombinant Pol eta, fluorescent DNA replication assay | hit rate 1.2% among 390,000; note: potency is the fitted concentration of half-maximal effect; % is set by controls: 0 for no effect and ±100 for the full control effect
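Pol eta (10 nM) was preincubated with compounds for 15 min at room temperature, after which fluorescent replication substrate (50 nM final) was added to start the reaction. Fluorescence was read kinetically at 0 and 10 min.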
Pol beta inh: DNA polymerase beta (human) inhibition; hit rate 1.3% among 340,000; Potency, µM (highest dose often 114 µM), inactives show top-dose activity change, negative = inhibition, usual class: inhibitors; Pol beta primer extension/strand displacement, fluorescence kinetic; P06746; note: potency is the fitted concentration of half-maximal effect; % is set by controls: 0 for no effect and ±100 for the full control effect
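Kinetic readout of DNA synthesis with strand displacement by Pol beta. Compound and 10 nM enzyme sit 15 min at room temperature; 50 nM substrate starts the reaction, read immediately and at 10 min.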
POLI inh: blocks human DNA polymerase iota activity; Potency, µM (series often up to 115 µM), for inactives: top-dose activity, negative = inhibition, hits mostly inhibitors; hit rate 1% among 390,000; Q9UNA4; Pol iota fluorescent replication assay, 10 min; note: potency is the fitted concentration of half-maximal effect
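Fluorescent replication assay read twice, at 0 min and 10 min after adding 50 nM (final) substrate. Enzyme (10 nM) and compounds were first incubated 15 min at room temperature; enzyme-free buffer wells were negative controls.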
POLK inh: blocks human DNA polymerase kappa activity; Potency, µM (titrated, usually from 107 µM), inactives show at the highest dose activity, negative = inhibition, hits mostly inhibitors; purified Pol kappa, fluorescent DNA synthesis assay, 10 min; hit rate 0.53% among 400,000; Q9UBT6; AID 588579; note: potency is the fitted concentration of half-maximal effect; % is set by controls: 0 for no effect and ±100 for the full control effect
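Kinetic fluorescence screen: compound preincubated 15 min RT with 10 nM enzyme; 50 nM substrate (final) initiates; reads at 0/10 min.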
* = called active by the depositor; ? = inconclusive; · = no result shown; [ ] = remark or other dose. Unless noted, calls come from the whole dose curve; as a rule, active = well fitted curve in the direction sought with a large enough effect; inconclusive = small, poorly fitted or top-dose-only effect, or another doubt; inactive = no such curve, though single readings can be large; an effect the other way counts as inactive or inconclusive.

SMILES	PI5P4K alpha inh	WRN helicase inh	Pol eta inh	Pol beta inh	POLI inh	POLK inh
COc1cc(/C=C2\SC(=S)N(c3cccnc3)C2=O)ccc1O	-6.7	?	4.0%	?	?	?
C#CCOCCOCCOCCNc1nc(N2CCN(C(=O)CCCCCCCCCCNC(=O)[C@H](CO)n3cc(CCCSC)nn3)CC2)nc(N2CCN(C(=O)CCCCCCCCCCNC(=O)[C@H](CCCCN)n3cc(CCO)nn3)CC2)n1	-51.3*	?	?	·	?	-2.9%
N#C/C(=C\c1ccccc1O)C(=O)Nc1cccnc1	-19.1	4.0%[11.6 µM]	?	3.2%	89.1µM*	-26.2%
CCC(CC)NC(=O)Cc1ccc(S(=O)(=O)N2CCOCC2)s1	?	-26.3%	10µM*	?	?	-18.5%
Cc1c(NC(=O)C(C)OC(=O)c2cccnc2Cl)c(=O)n(-c2ccccc2)n1C (stereo unspecified)	-1.0	2.9%	-9.2%	·	79.4µM*	5.1%
Cc1ccc2nc(/C(C#N)=C\c3cc(C)n(-c4cccc([N+](=O)[O-])c4)c3C)[nH]c2c1	·	-12.3%	-7.5%	-0.8%	-8.3%[58.9 µM]	-12.3%
ClCCn1cnc2c(SCc3ccccc3)ncnc21	0.9	-1.3%	-11.4%	·	34.7%	0.3%
CC(=O)n1cc(/C=N/NC(=O)c2sc(C)nc2C)c2ccccc21	-10.5	-11.5%[57.1 µM]	-11.9%	17.8µM*	11.2µM*	?
O=[N+]([O-])c1ccc(Cl)c(-c2ccc(/C=N/c3c(-c4ccco4)nc4ccccn34)o2)c1	?	-30.5%	-21.8%	50.1µM*	?	-12.5%
O=C(CN1CCCN(S(=O)(=O)c2ccc(Br)cc2)CC1)Nc1cccc(C(F)(F)F)c1	·	·	-15.5%	15.0%	?	-1.2%
Cc1cc(OC(C)C(=O)N2CCC(c3nc4ccccc4o3)CC2)ccc1Cl (stereo unspecified)	·	·	-16.9%	0.1%	26.3%	-3.2%
CC(=O)N1N=C(N)SC1(C)C	-3.3	7.4%	-13.8%	-12.8%	87.0%	-8.8%
Cc1noc(NS(=O)(=O)c2ccc(NC(=O)Nc3ccc(Cl)c(Cl)c3)cc2)c1C	-22.5	-5.8%[11.6 µM]	50.1µM*	?	?	-3.9%
COc1cccc(/C=C/C(=O)OCC(=O)NCc2ccco2)c1	-53.2*	-21.0%	?	44.7µM*	?	?
CCc1ccc(-n2c(=O)c3ccccc3n(CC(=O)NCCc3ccc(OC)c(OC)c3)c2=O)cc1	·	·	-8.1%	15.0%	-5.6%	-16.6%
CN(C)c1ccc(C=c2c3cc([N+](=O)[O-])ccc3n3c2cc(-c2ccccc2)[n+]3C)cc1	-77.8*	35.5µM*	0.3%	·	?	-24.2%
CCCc1ccc(C(=O)O/N=C(\N)c2ccccn2)cc1	-64.9*	1.7%[57.1 µM]	-2.4%	1.9%	20.6%	-3.8%
N#Cc1c(-c2ccc(Cl)cc2)cc(-c2cccs2)nc1SCC(=O)O	?	?	-16.7%	?	17.8µM*	?
Cc1cc(C)c(C#N)c(SCc2ccc(F)cc2)n1	-5.5	2.4%	-1.3%	-2.7%	-8.6%	6.2%
N#Cc1c(NC(=O)c2ccccc2Cl)n(Cc2ccccc2)c2nc3ccccc3nc12	-10.7	?	35.5µM*	70.8µM*	20µM*	-17.3%
Cc1cc(C)c2c(=O)n(CC(=O)NCCCN3CCN(c4ccccc4F)CC3)sc2n1	-77.1*	-9.7%	-13.2%	-17.1%	15.3%	-14.4%
CC(C)NC(=O)c1ccc(CSc2nc3ccncc3n2Cc2cccc(F)c2)cc1	·	·	-10.9%	-1.5%	28.2%	-8.9%
O=C1C2C3C=CC(CC3)C2C(=O)N1/N=C/c1ccc(O)cc1 (stereo unspecified)	·	0.8%	3.6%	22.4%	4.5%	-2.5%
CC1(C)NC(=O)N(CC(=O)OCC(=O)c2ccc(Br)s2)C1=O	-63.8*	-12.5%	?	·	?	-22.8%

Source: PubChem BioAssay
